Results on 40 compounds are retold here after PubChem BioAssay (Tox21).

Results filed as inconclusive are left out. Calls of active or inactive are those of the source. Calls come from the whole dose curve.
% is set by controls: 0 for no effect and ±100 for the full control effect.

The target of the experiment is Beta-2 adrenergic receptor (Homo sapiens) (UniProt P07550). Description: Adrenergic beta2 receptor (ADRB2) small molecule antagonists, cell-based qHTS assay (AID 1963592). Note: nearly all actives have a fitted effect of over 50% in size. The settings on record: CHO-ADRB2 cells, isoproterenol-stimulated cAMP HTRF ratio, 0.5 h; series mostly up to 92.4 µM; activity change, negative = inhibition: at the top concentration. From the text: U.S. Tox21 Program National Center for Advancing Translational Sciences [NCATS] Division of Preclinical Innovation [DPI] U.S. Environmental Protection Agency [EPA] National Institutes of Environmental Health Sciences [NIEHS] National Toxicology Program [NTP] U.S. Food and Drug Administration [FDA] Tox21 Assay Overview: Beta adrenergic receptors (Beta-ARs) belong to the G-protein coupled receptor (GPCR) superfamily, includes three subtypes - beta1, beta2, and beta3. Beta1-AR is the predominant receptor subtype expressed in the heart, and beta2-AR is expressed in the kidney, lung, blood vessel and in the heart, and beta3 is found in the adipocytes. Beta1 and 2 ARs couple to Gs protein and elevate cyclic adenosine mono phosphate (cAMP), which activates protein kinase A and leads to the downstream signaling responsible for the physiological actions. Beta-AR agonists or antagonists are the most prescribed therapeutic agents for heart failure and asthma, and these were one of the first target receptors for the rational drug design. Tox21 10K compound library was screened using the cAMP-Gs dynamic assay (Cisbio Bioassays, Shelton, CT) to identify agonists/antagonists of the Gs-coupled human adrenergic, beta2 receptor (ADRB2) in the CHO-ADRB2 cell line (Codex BioSolutions, Inc. Gaithersburg, MD), which stably over-expresses ADRB2. The principle of cAMP-Gs dynamic assay is based on HTRF technology, which facilitates the fluorescence resonance energy transfer (FRET) between donor Europium cryptate and acceptor d2-labeled cAMP. The cAMP generated within cells competes with the red acceptor, d2-labled cAMP, for binding to the monoclonal anti-cAMP-cryptate (Europium donor). An increase in intracellular cAMP leads to the disruption of FRET signal, and the signal is inversely proportional to the cAMP concentration. Propranolol HCl (Sigma-Aldrich, St. Louis, MO) was used as a positive control in the screening.
Chain of Beta-2 adrenergic receptor (Homo sapiens) (P07550 whole entry, looked up): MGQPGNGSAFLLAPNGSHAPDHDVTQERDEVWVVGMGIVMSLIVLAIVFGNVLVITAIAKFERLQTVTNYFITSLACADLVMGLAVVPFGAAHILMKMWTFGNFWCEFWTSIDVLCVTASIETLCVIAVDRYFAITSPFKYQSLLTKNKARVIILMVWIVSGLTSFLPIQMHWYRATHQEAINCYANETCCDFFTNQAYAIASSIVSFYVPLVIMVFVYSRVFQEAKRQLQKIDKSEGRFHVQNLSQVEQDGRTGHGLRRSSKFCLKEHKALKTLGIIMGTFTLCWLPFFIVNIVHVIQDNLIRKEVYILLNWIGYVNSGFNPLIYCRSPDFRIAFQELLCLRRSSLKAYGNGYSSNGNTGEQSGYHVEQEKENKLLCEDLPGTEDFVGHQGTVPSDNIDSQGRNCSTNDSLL
Tox21 Assay Protocol Summary: CHO-ADRB2 cells were dispensed at 1,000/well in 4uL assay medium into white/solid 1536-well plates (Greiner Bio-One North America Inc., Monroe, NC) using a Multidrop Combi dispenser (ThermoFisher Scientific, Waltham, MA). The assay plates were incubated at 37C and 5% CO2 for an overnight (18-20hr). Then positive control and test compounds dissolved in DMSO were transferred to the assay plates at 23nL using a Pintool station (Wako, San Diego, CA). Following the compound and positive control transfer, 1uL agonist-stimulation mix containing 1nM Isoproterenol HCl, 100uM IBMX and 25uM Ro-20-1724 was added to each well of the assay plates using BioRAPTR Flying Reagent Dispenser (FRD, Beckman Coulter, Brea, CA). The assay plates were incubated at room temperature for 0.5hr. Then 2.5ul each d2-labled cAMP and anti-cAMP-cryptate solutions were added separately to each well of the assay plates using an FRD and the assay plates were incubated at room temperature for 1hr. The fluorescence signal was measured at two different wavelengths (665nm and 615nm) using an Envision plate reader (Perkin Elmer, Shelton, CT). Data were expressed as the ratio of 665 nm/615 nm.
For orientation: Quantitative high-throughput screening tests each substance at several concentrations.
For `Cn1cnc([N+](=O)[O-])c1Sc1ncnc2nc[nH]c12`, the Potency result was “inactive”.

With `Cn1ccnc1`, the “activity change, negative = inhibition” value was 4.56% (inactive). On to `CCCCCCCCCCCCCCCCCC(=O)OCC(CC)CCCC` (stereo not given), for which the “activity change, negative = inhibition” value is 2.3% (inactive).

With `CC(=O)[O][Al][O]C(C)=O`, the “activity change, negative = inhibition” value was 0.0594% (inactive). On the same count and under the same terms, the result for `CCC(C)C1N=C(C)C(C)S1` (stereo not given) reads 0.414% (inactive).

As to `O=C1Cc2cc(Cl)ccc2N1`, the “activity change, negative = inhibition” value was 4.61% [at 42.5 µM] (inactive).

`O=C1CC2(CCCC2)CC(=O)N1CCCCN1CCN(c2ncccn2)CC1`: the Potency entry is “inactive”. Turning to `CC(C)=O`, the “activity change, negative = inhibition” value is -0.354% (inactive). As to `CC1(C)O[C@@H]2C[C@H]3[C@@H]4C[C@H](F)C5=CC(=O)C=C[C@]5(C)[C@@]4(F)[C@@H](O)C[C@]3(C)[C@]2(C(=O)CO)O1`, the Potency entry was “inactive”.

For the compound `CCCCCCCCCCCCOCCO`, the Potency entry was “inactive”. As for `C=C(C)C(=O)NCCCN(C)C`, the “activity change, negative = inhibition” value was 5.25% (inactive). As to `CCCCCCCCCOS(=O)(=O)O`, the “activity change, negative = inhibition” value is 0.427% (inactive).

On to `CO[C@@H]1[C@@H](O[C@@H]2O[C@H](C)[C@@H](O[C@H]3C[C@@](C)(O)[C@@H](O)[C@H](C)O3)[C@H](N(C)C)[C@H]2O)[C@@H](CC=O)C[C@@H](C)[C@@H](O[C@@H]2CC[C@H](N(C)C)[C@@H](C)O2)/C=C/C=C/C[C@@H](C)OC(=O)C[C@H]1OC(C)=O`, for which the “activity change, negative = inhibition” value was 1.06% [at 42.5 µM] (inactive). `COc1cc(C(=S)N2CCOCC2)cc(OC)c1OC`: the “activity change, negative = inhibition” value was 2.66% [at 42.5 µM] (inactive).

Consider `O=c1[nH]c(=O)n([C@H]2CCCO2)cc1F`, for which the Potency result was “inactive”.

Turning to `NS(=O)(=O)c1cc2c(cc1Cl)NC(C1CC3C=CC1C3)NS2(=O)=O` (stereo not given), the “activity change, negative = inhibition” value is -10.4% [at 42.5 µM] (inactive).

Consider `CSc1cnccn1`, for which the “activity change, negative = inhibition” value is 4.82% (inactive).

Regarding `CC(CCC(=O)O)C(=O)O` (stereo not given), the “activity change, negative = inhibition” value is 2.83% (inactive). Regarding `C1COCCO1`, the “activity change, negative = inhibition” value was -5.28% (inactive). As for `NCCNCCNCCN`, the Potency result is “inactive”. `c1ccc2c(c1)ccc1ncccc12`: the “activity change, negative = inhibition” value was -13.2% (inactive). On to `CC(C)(C)C1CCCCC1O` (stereo not given), for which the “activity change, negative = inhibition” value was -9.19% (inactive).

As for `Cn1cnc2c1c(=O)[nH]c(=O)n2C`, the Potency result is “inactive”. For `FC(F)(F)c1ccccc1`, the “activity change, negative = inhibition” value was 0.298% (inactive). With `CCCCCCCCOCCC#N`, the “activity change, negative = inhibition” value is 2.06% (inactive). In the case of `CC(C)(C)c1ccc(S)cc1`, the “activity change, negative = inhibition” value was 9.11% (inactive). On the same count and under the same terms, the figure for `CCC(=O)OC(C)(C)C1CC=C(C)CC1` (stereo not given) is -10.3% (inactive). As for `CCCCCCCC/C=C\CCCCCCCC(=O)OCCCC`, the activity change, negative = inhibition is -2.11% [at 19 µM] (inactive).

Take `O=Cc1ccc(Cl)cc1`: the “activity change, negative = inhibition” value was 0.519% (inactive).

`CCCO[Si](OCCC)(OCCC)OCCC`: the “activity change, negative = inhibition” value was -3.36% (inactive).

`COc1cc(C(=O)N2CCOCC2)cc(OC)c1OC`: the “activity change, negative = inhibition” value is 2.62% [at 42.5 µM] (inactive). Still for that read-out and setting: the figure for `CCCCCCCCS` is 9.96% (inactive).

Regarding `CCC(C)CO` (stereo not given), the Potency entry was “inactive”. Consider `CCCCCCCCC1CCC(=O)O1` (stereo not given), for which the “activity change, negative = inhibition” value was -6.84% (inactive).

Turning to `C=C1C[C@H]2[C@@H]3C=C(C)C4=CC(=O)CC[C@]4(C)[C@H]3CC[C@]2(C)[C@@]1(OC(C)=O)C(C)=O`, the Potency entry was “inactive”.

With `CC(=O)c1cccc([N+](=O)[O-])c1`, the “activity change, negative = inhibition” value was -8.62% (inactive). As to `OCCNCCO`, the Potency entry is “inactive”. Take `CCCCCCCN`: the “activity change, negative = inhibition” value was -15.8% (inactive).

For `CCCCN(CCO)CCO`, the “activity change, negative = inhibition” value is 1.87% (inactive). `CC12CC3CC(C)(C1)CC(N)(C3)C2`: the “activity change, negative = inhibition” value is 0.61% [at 42.5 µM] (inactive).
